Bioassay records: PubChem, several laboratories
Measles CPE: protection of cells from measles virus | Measles virus-infected cells, CPE protection, absorbance | protection (pct of control), % at 4 µM | 140,000 compounds, 1.5% hits | AID 841; in the data active = protection mostly above about 24%, no sharp cut-off; inactive = mostly below about 26%
CYP2C19 inhib: inhibitors of human CYP2C19 | P33261 | CYP2C19 Supersomes, luciferin-H EGE luminescence, 30 min | inhibition, % at 5 µM | 96,000 compounds, 21% hits | AID 778;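 active = CYP2C19 inhibition above a set limit at 5 µM in the primary screen, cut at about 50% in these data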;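 also: plate controls were negative control wells for no effect and 2.5 mM tranylcypromine positive control for full effect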
Target sequence (P33261 whole entry, looked up): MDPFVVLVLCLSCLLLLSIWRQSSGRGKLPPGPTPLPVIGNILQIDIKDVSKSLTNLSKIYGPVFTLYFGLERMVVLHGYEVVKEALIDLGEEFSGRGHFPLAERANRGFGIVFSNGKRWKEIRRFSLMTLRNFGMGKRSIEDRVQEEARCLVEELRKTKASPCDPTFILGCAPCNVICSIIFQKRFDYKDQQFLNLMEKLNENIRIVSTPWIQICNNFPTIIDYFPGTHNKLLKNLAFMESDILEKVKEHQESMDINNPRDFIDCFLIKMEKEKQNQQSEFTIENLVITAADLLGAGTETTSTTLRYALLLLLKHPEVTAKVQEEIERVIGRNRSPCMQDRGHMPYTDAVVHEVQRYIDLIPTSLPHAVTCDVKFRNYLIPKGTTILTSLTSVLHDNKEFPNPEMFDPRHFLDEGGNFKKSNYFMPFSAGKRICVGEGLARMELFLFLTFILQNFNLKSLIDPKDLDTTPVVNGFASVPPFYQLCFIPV
CYP2C9 activ: increases human cytochrome P450 2C9 activity; P11712; recombinant CYP2C9, luciferin-H conversion, luminescence; hits give high values; factor 1 = untreated enzyme, 0 = blocked; activation factor at 5 µM; 96,000 compounds, 1.4% hits; AID 1024;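 active = activation factor of 2 or more for CYP2C9 at a 5 µM dose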;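 also: 0 = sulfaphenazole-blocked wells and 1 = vehicle-only wells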
CYP2C9 inh: human CYP2C9 inhibition; inhibition, % at 5 µM; 96,000 compounds, 20% hits; CYP2C9 Supersomes, luciferin-H conversion, luminescence; P11712;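 active = blocking of liver enzyme CYP2C9 beyond about 50% at 5 µM, limit read from the data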
CYP2C19 activ: activators of human cytochrome P450 2C19. recombinant CYP2C19, luciferin-H EGE luminescence; hits give high values; 0 = fully inhibited enzyme, 1 = untreated enzyme. 96,000 tested, under 10 active. AID 1025. P33261. activation factor at 5 µM;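 active = activation factor of at least 2 at 5 µM in the primary screen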;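 also: 0 = wells with 2.5 mM tranylcypromine and 1 = vehicle-only wells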
An asterisk follows results filed as active; / = not tested or not shown. Shown are actives, neighbours in structure and some others; about 22% of the full set was active somewhere.

SMILES | Measles CPE | CYP2C19 inhib | CYP2C9 activ | CYP2C9 inh | CYP2C19 activ
Cc1cc(C)cc(N2C(=O)N(c3ccccc3C)C3CS(=O)(=O)CC32)c1 (stereo not drawn) | 17 | 94* | 0.9 | 9 | 0.1
CCN(CCNC(=O)C1CCN(S(=O)(=O)c2cccc3cccnc23)CC1)c1ccccc1 | 20 | 32 | 3* | -199 | 0.7
CC1Cc2ccccc2N1C(=O)CCn1c(=O)oc2ccccc21 (stereo not drawn) | 14 | 94* | 0.2 | 77* | 0.1
O=C(O)c1ccc(Cl)c(S(=O)(=O)NCc2ccco2)c1 | 3 | -3 | 1 | -1 | 1
COc1ccc2c(c1)c(C(=O)CN1CCOCC1)c(C)n2C | 25 | 14 | 0.9 | 14 | 0.9
COc1ccc(NC(=O)CCCn2c(=O)c3sccc3n(Cc3ccc(C)cc3)c2=O)cc1 | 12 | / | / | / | /
COc1ccc(OC)c(N(CC(=O)Nc2ccc(NC(C)=O)cc2)S(C)(=O)=O)c1 | 12 | 0 | 0.6 | 41 | 1
CCC(=O)NCCCOc1ccccc1 | 25 | 6 | 1 | -3 | 0.9
Cc1ccc2nc(N/N=C\c3ccc([N+](=O)[O-])o3)nc(-c3ccccc3)c2c1 | 12 | 73* | 0.1 | 87* | 0.3
COc1ccc(-n2cnnc2SCC(=O)Nc2cc(C(C)(C)C)nn2-c2ccccc2)cc1 | 6 | 10 | 0.8 | 20 | 0.9
CCCCN1CNC(=S)N(Cc2ccccc2)C1 | 7 | / | / | / | /
Cc1ccc(S(=O)(=O)N2CCCCC2)cc1C(=O)Nc1ncn[nH]1 | 12 | -2 | 2* | -97 | 1
CCCCC(=O)Nc1ccc(C(=O)Nc2ccc(S(=O)(=O)N3CCCC3)cc2)cc1 | 6 | 29 | 0.7 | 28 | 0.7
CCN(Cc1ccccc1)C(=O)C1CCN(CC2CC=CCC2)CC1 (stereo not drawn) | 4 | / | / | / | /
Cc1cc(-c2nn3c(-c4ccccc4)nnc3s2)c2ccccc2n1 | 4 | 79* | 0.7 | 32 | 0.2
Cc1nc2ccccc2c2nc3ccccc3n12 | 9 | 40 | 0.4 | 58* | 0.6
COc1ccc2c(C)nc(Nc3nc(C)c(C)c(=O)[nH]3)nc2c1 | 1 | 5 | 0.9 | 11 | 0.9
CC1CC(C)CN(C(=O)Cn2c(=O)n(CCCCC(=O)NC3CCCC3)c(=O)c3ccccc32)C1 (stereo not drawn) | 5 | 33 | 0.3 | 74* | 0.7
COc1ccc(Cc2nn3c(-c4ccccc4OC)nnc3s2)cc1 | 3 | 82* | 0.4 | 60* | 0.2
Cc1nn2cc(-c3ccccc3)nc2[nH]c1=O | 6 | 5 | 0.3 | 74* | 0.9
CCCCNS(=O)(=O)c1ccc(OC)c2ncccc12 | 27 | 20 | 1.2 | -23 | 0.8
O=C(c1ccc(COc2ccccc2Cl)o1)N1CCN(c2ccccc2)CC1 | 6 | 92* | 0 | 97* | 0.1
O=C(N/N=C/c1ccncc1)c1ccccc1OCc1ccc(Br)cc1 | 11 | / | / | / | /
O=c1c(/C=N/O)coc2ccc3ccccc3c12 | 13 | 0 | 2* | -96 | 1
COc1ccc(NC(=O)CCC(=O)OC(C(=O)c2ccccc2)c2ccccc2)cc1 (stereo not drawn) | 13 | 25 | 1 | 0 | 0.8
SMILES | Measles CPE | CYP2C19 inhib | CYP2C9 activ | CYP2C9 inh | CYP2C19 activ
CC(C)c1ccc(-c2nnn(Cc3nc4ccccc4s3)n2)cc1 | 4 | 12 | 0.5 | 51* | 0.9
CCN(CC)S(=O)(=O)c1cccc(-c2nnc(SCC(=O)c3ccc(Cl)s3)n2C)c1 | 7 | 71* | 0.1 | 89* | 0.3
COc1ccc(C(=O)Nc2nncs2)cc1S(=O)(=O)N1CC(c2ccccc2)CC1=O (stereo not drawn) | 22 | 0 | 0.2 | 84* | 1
Cc1ccc(NC(=O)NC2(C(=O)NCc3ccco3)CCCCC2)cc1 | 1 | 93* | 0.5 | 54* | 0.1
O=C1NC(=O)/C(=C\c2ccccc2OCc2cccc([N+](=O)[O-])c2)N1 | 7 | / | / | / | /
COC(=O)c1ccc(CSc2nc3cc(Cl)ccc3s2)o1 | 5 | 5 | 0.9 | 11 | 0.9
Cc1ccc(CS/C(Nc2ccccc2C)=C(\C#N)C(=O)NCc2ccco2)c(C)c1 | 7 | 51* | 0.6 | 42 | 0.5
CCCCn1c(SCC(=O)Nc2ccc3c(c2)OCO3)nc2c1c(=O)n(C)c(=O)n2C | 11 | 8 | 0.9 | 15 | 0.9
O=S(=O)(c1cc(F)cc(F)c1)N1CCN(c2ncccn2)CC1 | 3 | 72* | 0.5 | 47 | 0.3
CCN(CC)CCCn1c(C)cc2c(c1=O)C(c1cccc(Cl)c1)C(C#N)=C(N)O2 (stereo not drawn) | 4 | / | / | / | /
